# Assay results: PubChem BioAssay (NCATS)
# Values without a mark were called inactive. Results filed as inconclusive are left out. A call without a number means that no potency is given here. Calls of active or inactive are those of the source. Unless noted, calls follow the shape of the full dose curve.
# Legend:
# [1] = target: Alpha-galactosidase (Coffea arabica) (UniProt Q42656); experiment: Counterscreen for Glucocerebrosidase Inhibitors: qHTS Assay for Coffee Bean alpha-Galactosidase at pH 4.5 (AID 957; active = well fitted curve in the direction sought with a large enough effect; an effect the other way counts as inactive or inconclusive); details: purified coffee bean alpha-galactosidase, fluorogenic substrate; series mostly up to 76.9 µM
# Chain of Alpha-galactosidase (Coffea arabica) (Q42656 whole entry, looked up): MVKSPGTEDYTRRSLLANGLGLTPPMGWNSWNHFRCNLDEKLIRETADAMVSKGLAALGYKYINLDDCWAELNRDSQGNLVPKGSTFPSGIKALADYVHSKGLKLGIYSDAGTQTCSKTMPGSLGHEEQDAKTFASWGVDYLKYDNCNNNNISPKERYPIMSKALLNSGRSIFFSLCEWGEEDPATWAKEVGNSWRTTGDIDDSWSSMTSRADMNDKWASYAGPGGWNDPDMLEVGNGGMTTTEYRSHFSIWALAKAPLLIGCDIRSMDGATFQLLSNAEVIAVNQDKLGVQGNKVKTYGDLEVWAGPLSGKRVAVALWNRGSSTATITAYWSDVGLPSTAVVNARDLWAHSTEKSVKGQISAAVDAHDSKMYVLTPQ
# In short: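 Coffee bean alpha-galactosidase 2 nM, substrate 4-MU-alpha-Gal 80 uM, pH 4.5 citrate/Tween-20, 20 min RT. Cpd titration 0.7 nM–77 uM. Stop pH 10, fluorescence 365/440 nm; Hill-equation AC50.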
# [2] = target: Alpha-galactosidase (Coffea arabica) (UniProt Q42656); experiment: Counterscreen for Glucocerebrosidase Inhibitors: qHTS Assay for Coffee Bean alpha-Galactosidase at pH 5.9 (AID 998; active = well fitted curve in the direction sought with a large enough effect; an effect the other way counts as inactive or inconclusive); details: coffee bean alpha-galactosidase enzyme assay; series mostly up to 76.9 µM
# In short: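 Green coffee bean enzyme (2 nM final) was incubated with compounds (0.7 nM–77 uM) and 4-methylumbelliferyl alpha-D-galactopyranoside (80 uM) in citrate buffer pH 5.9, 20 min at room temperature. High-pH stop; fluorescence 365/440 nm; AC50 from Hill fits.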
# [3] = Validation screen for inhibitors of Lassa infection (AID 463096); details: Lassa virus infection, cell-based; series mostly up to 46.1 µM
# [4] = target: Glucocorticoid receptor (Homo sapiens) (UniProt P04150); experiment: GR-GFP Redistribution (AID 450;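 active = compounds whose dose series gives a full or clear partial fitted curve of increased nuclear translocation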; also: potency is read from the fitted curve at half-maximal effect); details: U2OS GR-GFP nuclear translocation, laser cytometry, 2 h
# Chain of Glucocorticoid receptor (Homo sapiens) (P04150 whole entry, looked up): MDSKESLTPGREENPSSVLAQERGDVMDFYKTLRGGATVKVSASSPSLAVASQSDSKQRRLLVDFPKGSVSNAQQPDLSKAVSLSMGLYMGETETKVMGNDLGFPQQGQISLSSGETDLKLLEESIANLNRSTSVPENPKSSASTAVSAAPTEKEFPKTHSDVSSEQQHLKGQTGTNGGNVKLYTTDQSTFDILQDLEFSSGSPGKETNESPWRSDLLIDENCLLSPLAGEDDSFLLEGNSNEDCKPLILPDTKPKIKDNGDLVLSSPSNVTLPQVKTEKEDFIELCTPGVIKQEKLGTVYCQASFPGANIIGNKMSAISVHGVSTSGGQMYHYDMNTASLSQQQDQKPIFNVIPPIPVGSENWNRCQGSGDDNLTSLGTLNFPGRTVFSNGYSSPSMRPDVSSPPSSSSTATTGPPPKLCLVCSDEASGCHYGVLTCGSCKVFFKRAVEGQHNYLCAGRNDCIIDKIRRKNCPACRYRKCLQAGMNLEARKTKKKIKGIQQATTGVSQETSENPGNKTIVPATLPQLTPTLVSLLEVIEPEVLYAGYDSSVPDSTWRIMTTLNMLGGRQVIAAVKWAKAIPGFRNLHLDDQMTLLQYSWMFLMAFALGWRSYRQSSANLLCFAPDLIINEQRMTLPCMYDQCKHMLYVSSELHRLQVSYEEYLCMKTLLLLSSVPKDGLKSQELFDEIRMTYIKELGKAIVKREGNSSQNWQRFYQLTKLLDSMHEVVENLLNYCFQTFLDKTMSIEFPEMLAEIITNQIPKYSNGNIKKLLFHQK
smiles,measurement,setting,value
COC[C@H]1OC(=O)c2coc3c2[C@@]1(C)C1=C(C3=O)[C@H]2CCC(=O)[C@@]2(C)C[C@H]1OC(C)=O,outcome,[1],inactive
same,outcome,[2],inactive
CSc1nc(N)c2ncn([C@@H]3O[C@H](COP(=O)(O)OP(=O)(O)O)[C@H](O)[C@H]3O)c2n1,Potency,[3],inactive
CC(C)(O)[C@H]1[C@H]2OC(=O)[C@@H]1[C@]1(O)C[C@H]3O[C@]34C(=O)O[C@H]2[C@]14C,Potency,[4],> 46 µM
COc1cc2c(cc1OC)-c1c(O)c(OC)cc3c1[C@@H](C2)N(C)CC3,Potency,[4],> 46 µM
COc1cc2c(cc1OC)-c1c(OC)c(OC)c(CO)c3c1[C@H](C2)N(C)CC3,Potency,[4],> 46 µM
COC1=C[C@H]2[C@@H]3Cc4ccc(OC)c(O)c4[C@@]2(CCN3C)CC1=O,Potency,[4],> 46 µM
CN1CCc2cc(Cl)c(O)cc2C(c2ccccc2)C1 (stereo unspecified),Potency,[3],inactive
NC(CCC(=O)NCS(=O)(=O)O)C(=O)O (stereo unspecified),Potency,[3],inactive
CCCC1O[C@@H]2C[C@H]3[C@@H]4CCC5=CC(=O)C=C[C@]5(C)C4[C@@H](O)C[C@]3(C)[C@]2(C(=O)CO)O1 (stereo partly specified),Potency,[3],inactive
OC[C@H]1CCCN2CCCC[C@@H]12,Potency,[4],> 46 µM
CN=C(N)NCCCC(N)C(=O)O (stereo unspecified),Potency,[3],inactive
Nc1nc(SCc2ccc([N+](=O)[O-])cc2)c2ncn([C@@H]3O[C@H](CO)[C@H](O)[C@H]3O)c2n1,Potency,[3],inactive
CC(O)[C@@H](O)[C@H]1CNc2nc(N)[nH]c(=O)c2N1 (stereo partly specified),Potency,[3],inactive
CC1=CC(=O)C2=C(C)C[C@H](O)[C@@H]3[C@@H](OC(=O)[C@H]3C)[C@H]12,Potency,[4],> 46 µM
CC[C@H](C)C(=O)O[C@H]1CCC=C2C=C[C@H](C)[C@H](CC[C@@H]3C[C@H](O)CC(=O)O3)C21 (stereo partly specified),Potency,[3],inactive
CC[C@H](CO)NC(=O)[C@H]1C=C2c3cccc4[nH]cc(c34)C[C@H]2N(C)C1,Potency,[4],> 46 µM
C[C@@]12CCC[C@](C)(C(=O)O)[C@@H]1CCc1ccc(O)cc12,Potency,[4],> 46 µM
CNC(=O)[C@H]1O[C@@H](n2cnc3c(NCc4cccc(I)c4)ncnc32)[C@H](O)[C@H]1O,Potency,[3],inactive
CN1C(=O)CCC1c1cccnc1 (stereo unspecified),Potency,[3],inactive
CCCCCCCCCCCCCCC/C=C/[C@@H](O)[C@H](NC(=O)CCCCCCCCCCCCC)OC (tested in a mixture with another compound),Potency,[3],inactive
C[C@H]1CC2[C@@H]3CCC4=CC(=O)C=C[C@]4(C)[C@@]3(Cl)[C@@H](O)C[C@]2(C)[C@@]1(O)C(=O)CO (stereo partly specified),Potency,[3],inactive
CN1C2CC(OC(=O)C(CO)c3ccccc3)CC1C1OC12 (stereo unspecified),Potency,[3],inactive
COc1cc2c(cc1O)CCN[C@H]2C,Potency,[4],> 46 µM
Nc1nc(Cl)nc2c1ncn2[C@@H]1O[C@H](COP(=O)(O)OP(=O)(O)OP(=O)(O)O)[C@H](O)[C@H]1O,Potency,[3],inactive
Nc1ncnc2c1nc(Sc1ccc(Cl)cc1)n2[C@H]1O[C@@H]2COP(=O)(O)O[C@H]2[C@@H]1O,Potency,[3],inactive
Cc1cn([C@H]2C[C@@H](N=[N+]=[N-])[C@@H](CO)O2)c(=O)[nH]c1=O,Potency,[3],inactive
NCCCCCCNS(=O)(=O)c1cccc2c(Cl)cccc12,outcome,[1],inactive
same,outcome,[2],inactive
same,Potency,[3],inactive
CCSC(N)=Nc1ccc(C(F)(F)F)cc1,outcome,[1],inactive
same,outcome,[2],inactive
same,Potency,[3],inactive
O=C(Nc1cc(C(=O)Nc2ccc(S(=O)(=O)O)cc2S(=O)(=O)O)cc(C(=O)Nc2ccc(S(=O)(=O)O)cc2S(=O)(=O)O)c1)Nc1cc(C(=O)Nc2ccc(S(=O)(=O)O)cc2S(=O)(=O)O)cc(C(=O)Nc2ccc(S(=O)(=O)O)cc2S(=O)(=O)O)c1,outcome,[1],inactive
same,outcome,[2],inactive
same,Potency,[3],inactive
CC(C)C[C@H](N)CSSC[C@@H](N)CC(C)C,outcome,[1],inactive
same,outcome,[2],inactive
same,Potency,[3],inactive
CCCCN1CCC(COC(=O)c2cc(Cl)c(N)c3c2OCCO3)CC1,outcome,[1],inactive
same,outcome,[2],inactive
same,Potency,[3],inactive
N=C(N)SCCc1cccc(CCSC(=N)N)c1,outcome,[1],inactive
same,outcome,[2],inactive
same,Potency,[3],inactive
NCCC(=O)NCCc1cnc[nH]1,outcome,[1],inactive
same,outcome,[2],inactive
same,Potency,[3],inactive
CCCC(=O)NCCc1c2n(c3ccc(OC)cc13)Cc1ccccc1-2,outcome,[1],inactive
same,outcome,[2],inactive
same,Potency,[3],inactive
